Measurements: PubChem BioAssay AID1159580 (chemical genetic matrix, 2015)
Out of some 5,500 compounds screened, about 2,000 (36%) were called active. About 18% were inconclusive and are not listed. Cut-off read from the data, not from the text of the source: active = normalized growth mostly below about 0.91 (no sharp cut-off); inconclusive = no clear call, values can overlap the other calls; inactive = mostly above about 0.92. The list shows a part of the results.

Test: chemical genetic growth profiling, strain panel (AID 1159580);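 note: tested at 20 µM; growth read once vehicle control cultures reached saturation at 30 °C; 1 = growth at the plate median or of vehicle wells; lower values mean less growth of the strain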
Settings: growth OD

Measured: normalized growth

COc1ccc2c3c1OC1C(O)CC=C4C(C2)N(C)CCC431 (stereo unspecified)
inactive: S. cerevisiae deletion strains, locus YAL013W, strain DEP1, hits give low values 0.994 | S. cerevisiae deletion strains, locus YBR021W, strain FUR4, hits give low values 1.01 | S. cerevisiae deletion strains, locus YBR229C, strain ROT2, hits give low values 1.01 | S. cerevisiae deletion strains, locus YCL029C, strain bik1, hits give low values 1.03 | S. cerevisiae deletion strains, locus YDL035C, strain GPR1, hits give low values 1.01 | S. cerevisiae deletion strains, locus YDL074C, strain BRE1, hits give low values 1.04 | S. cerevisiae deletion strains, locus YDL101C, strain DUN1, hits give low values 1.03 | S. cerevisiae deletion strains, locus YDL134C, strain PPH21, hits give low values 1.01 | S. cerevisiae deletion strains, locus YDL185W, strain tfp1, hits give low values 1.02 | S. cerevisiae deletion strains, locus YDL192W, strain arf1, hits give low values 1.02 | S. cerevisiae deletion strains, locus YDR101C, strain arx1, hits give low values 1 | S. cerevisiae deletion strains, locus YDR150W, strain NUM1, hits give low values 1.02 | S. cerevisiae deletion strains, locus YDR162C, strain NBP2, hits give low values 1.01 | S. cerevisiae deletion strains, locus YDR318W, strain mcm21, hits give low values 1.02 | S. cerevisiae deletion strains, locus YDR388W, hits give low values 1 | S. cerevisiae deletion strains, locus YDR502C, strain sam2, hits give low values 1.01 | S. cerevisiae deletion strains, locus YEL061C, strain CIN8, hits give low values 1.01 | S. cerevisiae deletion strains, locus YER110C, hits give low values 1.02 | S. cerevisiae deletion strains, locus YER155C, strain BEM2, hits give low values 0.996 | S. cerevisiae deletion strains, locus YER167W, strain BCK2, hits give low values 1.03 | S. cerevisiae deletion strains, locus YGL078C, strain dbp3, hits give low values 1.01 | S. cerevisiae deletion strains, locus YGL086W, strain mad1, hits give low values 1.02 | S. cerevisiae deletion strains, locus YGL248W, strain PDE1, hits give low values 1.02 | S. cerevisiae deletion strains, locus YGR078C, strain PAC10, hits give low values 1.03 | S. cerevisiae deletion strains, locus YGR135W, strain pre9, hits give low values 1.01 | S. cerevisiae deletion strains, locus YGR229C, strain SMI1, hits give low values 0.993 | S. cerevisiae deletion strains, locus YGR252W, strain gcn5, hits give low values 1.02 | S. cerevisiae deletion strains, locus YHR030C, strain SLT2, hits give low values 1.01 | S. cerevisiae deletion strains, locus YHR079C, strain IRE1 (second series), hits give low values 1.02 | S. cerevisiae deletion strains, locus YHR094C, strain hxt1, hits give low values 1.01 | S. cerevisiae deletion strains, locus YHR129C, strain ARP1, hits give low values 1.01 | S. cerevisiae deletion strains, locus YHR200W, strain rpn10, hits give low values 1.01 | S. cerevisiae deletion strains, locus YIL066C, strain RNR3, hits give low values 1.01 | S. cerevisiae deletion strains, locus YIL073C, strain SPO22, hits give low values 1.1 | S. cerevisiae deletion strains, locus YIL125W, strain kgd1, hits give low values 1.01 | S. cerevisiae deletion strains, locus YIR030C, strain dcg1, hits give low values 1.02 | S. cerevisiae deletion strains, locus YJL095W, strain BCK1, hits give low values 1.03 | S. cerevisiae deletion strains, locus YJL134W, strain LCB3, hits give low values 1.01 | S. cerevisiae deletion strains, locus YJL168C, strain set2, hits give low values 1.02 | S. cerevisiae deletion strains, locus YJL187C, strain SWE1 (second series), hits give low values 1.02 | S. cerevisiae deletion strains, locus YJR043C, strain POL32, hits give low values 1.03 | S. cerevisiae deletion strains, locus YJR075W, strain HOC1, hits give low values 1.02 | S. cerevisiae deletion strains, locus YKL009W, strain mrt4, hits give low values 1.03 | S. cerevisiae deletion strains, locus YKL068W, hits give low values 1.01 | S. cerevisiae deletion strains, locus YKL085W, strain MDH1 (second series), hits give low values 1.01 | S. cerevisiae deletion strains, locus YKL085W, strain MDH1, hits give low values 1.01 | S. cerevisiae deletion strains, locus YKL190W, strain CNB1, hits give low values 1.01 | S. cerevisiae deletion strains, locus YKR001C, strain vps1, hits give low values 1.03 | S. cerevisiae deletion strains, locus YLR039C, strain RIC1, hits give low values 1.04 | S. cerevisiae deletion strains, locus YLR058C, strain SHM2, hits give low values 1.02 | S. cerevisiae deletion strains, locus YLR102C, strain apc9, hits give low values 1.01 | S. cerevisiae deletion strains, locus YLR262C, strain YPT6, hits give low values 1.05 | S. cerevisiae deletion strains, locus YLR268W, strain sec22, hits give low values 1.02 | S. cerevisiae deletion strains, locus YLR330W, strain CHS5, hits give low values 1.01 | S. cerevisiae deletion strains, locus YLR342W, strain FKS1 (second series), hits give low values 1.02 | S. cerevisiae deletion strains, locus YLR371W, strain rom2, hits give low values 1.01 | S. cerevisiae deletion strains, locus YLR418C, strain cdc73, hits give low values 1.02 | S. cerevisiae deletion strains, locus YML016C, strain PPZ1, hits give low values 1.02 | S. cerevisiae deletion strains, locus YML032C, strain rad52, hits give low values 1.02 | S. cerevisiae deletion strains, locus YML124C, strain tub3, hits give low values 1.02 | S. cerevisiae deletion strains, locus YMR078C, strain ctf18, hits give low values 1.03 | S. cerevisiae deletion strains, locus YMR223W, strain ubp8, hits give low values 1.03 | S. cerevisiae deletion strains, locus YMR263W, strain SAP30, hits give low values 1.02 | S. cerevisiae deletion strains, locus YMR307W, strain GAS1, hits give low values 0.962 | S. cerevisiae deletion strains, locus YNL067W, strain RPL9B, hits give low values 1.03 | S. cerevisiae deletion strains, locus YNL128W, strain TEP1, hits give low values 1.02 | S. cerevisiae deletion strains, locus YNL153C, strain GIM3, hits give low values 1.02 | S. cerevisiae deletion strains, locus YNL233W, strain BNI4, hits give low values 1.02 | S. cerevisiae deletion strains, locus YNL250W, strain rad50, hits give low values 1.03 | S. cerevisiae deletion strains, locus YNL271C, strain bni1, hits give low values 1.01 | S. cerevisiae deletion strains, locus YNL298W, strain CLA4, hits give low values 1.03 | S. cerevisiae deletion strains, locus YNL307C, strain MCK1, hits give low values 1.02 | S. cerevisiae deletion strains, locus YNL322C, strain KRE1, hits give low values 1.01 | S. cerevisiae deletion strains, locus YNR052C, strain pop2, hits give low values 1.02 | S. cerevisiae deletion strains, locus YOL006C, strain TOP1, hits give low values 1.1 | S. cerevisiae deletion strains, locus YOL012C, strain htz1 0.859 | S. cerevisiae deletion strains, locus YOL147C, strain pex11, hits give low values 1 | S. cerevisiae deletion strains, locus YOR061W, strain CKA2, hits give low values 1.02 | S. cerevisiae deletion strains, locus YOR069W, strain VPS5, hits give low values 1.01 | S. cerevisiae deletion strains, locus YOR136W, strain idh2, hits give low values 1.02 | S. cerevisiae deletion strains, locus YOR144C, strain elg1, hits give low values 1.02 | S. cerevisiae deletion strains, locus YOR184W, strain ser1, hits give low values 1.03 | S. cerevisiae deletion strains, locus YOR316C, strain cot1, hits give low values 1.02 | S. cerevisiae deletion strains, locus YPL055C, strain LGE1, hits give low values 1.03 | S. cerevisiae deletion strains, locus YPL241C, strain CIN2, hits give low values 1.01 | S. cerevisiae deletion strains, locus YPR119W, strain clb2, hits give low values 1 | S. cerevisiae deletion strains, locus YPR141C, strain kar3, hits give low values 1.01 | S. cerevisiae deletion strains, locus YPR163C, strain tif3, hits give low values 1.02 | S. cerevisiae deletion strains, locus YPR167C, strain met16, hits give low values 1.02 | S. cerevisiae deletion strains, strain wtn01, hits give low values 1.01 | S. cerevisiae strains, strain wild type, hits give low values 1
